PubChem BioAssay (NCI)
This is part of a sample that, as a whole, favours compounds with a hit. Of some 83,000 tested, about 20% had one in any assay.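 Interpretation: 100, growth as untreated; towards 0, rising growth inhibition; 0, no net growth; 0 to -100, cell death. Compounds scoring below 10 were considered active.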 Unmarked numbers belong to inactive results. The source made the active and inactive calls.

Tests used:
Assay in all cases: NCI-60 one-dose screen, 48 h (100 = growth as untreated, 0 = no growth, -100 = all killed)
Details in all cases: 10 µM unless noted
NCI-H23 lung = tested on: NCI-H23 lung
NCI-H226 lung = tested on: NCI-H226 lung
NCI-H322M lung = tested on: NCI-H322M lung
HOP-62 NSCLC = tested on: HOP-62 NSCLC
NCI-H460 lung = tested on: NCI-H460 lung
HOP-92 NSCLC = tested on: HOP-92 NSCLC
NCI-H522 lung = tested on: NCI-H522 lung
A549/ATCC NSCLC = tested on: A549/ATCC NSCLC
786-0 renal = tested on: 786-0 renal
COLO 205 colon = tested on: COLO 205 colon
DU-145 prostate = tested on: DU-145 prostate
K-562 leukemia = tested on: K-562 leukemia
MALME-3M melanoma = tested on: MALME-3M melanoma
MDA-MB-231 breast = tested on: MDA-MB-231 breast
RXF 393 renal = tested on: RXF 393 renal
SF-268 CNS = tested on: SF-268 CNS
SF-295 CNS = tested on: SF-295 CNS
SF-539 CNS = tested on: SF-539 CNS
UACC-257 melanoma = tested on: UACC-257 melanoma
M14 melanoma = tested on: M14 melanoma

SMILES	growth (NCI-H23 lung) [%]	growth (NCI-H226 lung) [%]	growth (NCI-H322M lung)	growth (HOP-62 NSCLC)	growth (NCI-H460 lung) [%]	growth (HOP-92 NSCLC)	growth (NCI-H522 lung)	growth (A549/ATCC NSCLC) [%]	growth (786-0 renal)	growth (COLO 205 colon)	growth (DU-145 prostate) [%]	growth (K-562 leukemia)	growth (MALME-3M melanoma)	growth (MDA-MB-231 breast)	growth (RXF 393 renal)	growth (SF-268 CNS) [%]	growth (SF-295 CNS)	growth (SF-539 CNS)	growth (UACC-257 melanoma)	growth (M14 melanoma) [%]
COc1ccc(NC(=O)COCCOCCNC[C@@H]2C(=O)O[C@H]3[C@H]2CC/C(COC(=O)OC/C2=C/CC[C@@]4(C)O[C@H]4[C@H]4OC(=O)[C@@H](CN(C)C)[C@@H]4CC2)=C\CC[C@@]2(C)O[C@@H]32)c(O)c1C(N)=O	81.8	49.9	102%	93.9%	96	-26.6% (active)	-75.7% (active)	72.9	-26.1% (active)	-27.9% (active)	57	5.46% (active)	-21.1% (active)	21.8%	-40.5% (active)	91.5	105%	46.4%	40.5%	53.9
C[C@]12CC[C@@H]3c4ccc(O)c(N)c4CC[C@H]3[C@@H]1CC[C@@H]2O	101	112	114%	143%	102	140%	82.6%	99.9	118%	123%	110	79.8%	129%	115%	116%	98.9	108%	106%	82.5%	100
COc1ccc(CNc2nc3ccccc3c3c(=O)c4ccccc4sc23)cc1OC	80.9	75.6	80.6%	79.8%	63.3	42.8%	77.4%	61.6	76.8%	79.4%	74	69.3%	66.6%	61.5%	61%	78.7	68.3%	81%	88.6%	86.2
O=S(=O)(CCN1CCOCC1)Nc1cc(-c2ccc3ncnc(Nc4ccc(F)c(Cl)c4)c3c2)cnc1Cl	28	26.9	0.347% (active)	-0.609% (active)	14.8	-20.8% (active)	17.2%	10.3	8.06% (active)	-6.12% (active)	15.6	42.3%	-23.1% (active)	-1.28% (active)	-19% (active)	16.8	2.93% (active)	-34.5% (active)	-3.1% (active)	14.5
COc1ccccc1N1CCN(CC(O)COc2c(Br)c(Br)c(Br)c3c2OC(C)(C)C3)CC1 (stereo not given)	48.8	45	59.9%	66.1%	15.1	-28.9% (active)	55.1%	45.5	6.05% (active)	58.6%	97.2	11%	67.2%	44.9%	40.2%	131	29.8%	94.1%	96.9%	29.9
C/C(=N\N=C1/SCC(=O)N1c1ccccc1)c1ccco1	99.4	124	89.8%	137%	123	63.3%	75.4%	114	52%	130%	119	96.4%	82.1%	93.2%	112%	91.6	98.3%	118%	118%	176
O=S(=O)(CCN1CCOCC1)Nc1cncc(-c2ccc3ncnc(Nc4ccc(F)c(Cl)c4)c3c2)c1	74.8	84.8	33.8%	40%	98.6	13%	54.8%	77.2	58.9%	64.9%	65.3	96.5%	57.7%	67.9%	84.6%	63.5	82.1%	75.1%	87.6%	73.3
COc1ccc(C(=O)NC(=O)Nc2ccc3c(c2)NC(=O)/C3=C\c2[nH]c(C)c(C(=O)O)c2C)c(F)c1	48.9	67.1	45%	64.9%	69.8	63.9%	37.8%	47.6	35%	88.6%	28.2	62.6%	-8% (active)	63.5%	-21% (active)	65.4	33.1%	47.8%	47.2%	17.6
